Bioassay records: PubChem, National Center for Advancing Translational Sciences (NCATS)
FLuc inh-1 – Photinus pyralis luciferase inhibition; P08659; purified P. pyralis luciferase, luminescence, biochemical; Potency, µM (titrated, usually from 115 µM), usual class: inhibitors; actives 2.5% (n = 76,000); AID 1347043; note: nearly all actives have a fitted effect of over 65% in size
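Luminescence read by CCD imager after adding enzyme (10nM final) to wells holding compound, titrated in qHTS. Substrates 10uM each D-luciferin and ATP; buffer 50mM Tris acetate pH 7.5, 10mM Mg acetate, Tween-20, BSA.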
3T3 cytotox – cytotoxic compounds in NIH 3T3 cells | actives 4.3% (n = 94,000) | NIH 3T3 viability, CellTiter-Glo ATP luminescence, 48-72 h | Potency, µM (top dose mostly 96.7 µM), usual class: inhibitors | AID 1345082; note: nearly all actives have a fitted effect of over 55% in size
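Cytotoxicity is measured as loss of cellular ATP: NIH 3T3 cells (400/well) are exposed to compound for 48 or 72 hr at 37 °C, then CellTiter-Glo luminescence is imaged after 10 min at room temperature.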
hNpr1 antagonist – human Npr1 receptor antagonism | P16066 | HEK293 hNpr1 GloSensor cGMP, ANP-stimulated luminescence | Potency, µM (titrated, usually from 46.3 µM), actives largely listed as inhibitors | actives 1.6% (n = 76,000); calls by dose curve; note: nearly all actives have a fitted effect of over 60% in size
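HEK293 cells stably expressing human Npr1 and cGMP GloSensor pGS-40F, loaded 2 h with 2% GloSensor reagent, given compound 30 min at room temperature. Luminescence read before and 20 min after 0.1 nM hNppA.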
GPT2 inh – inhibitors of human GPT2 alanine aminotransferase | actives 0.25% (n = 100,000) | Recombinant GPT2, coupled pyruvate oxidase/HRP Amplex Red fluorescence | Q8TD30 | Potency, µM (highest dose often 57.7 µM), hits mostly inhibitors; note: nearly all actives have a fitted effect of over 60% in size
Target sequence (Q8TD30 whole entry, looked up): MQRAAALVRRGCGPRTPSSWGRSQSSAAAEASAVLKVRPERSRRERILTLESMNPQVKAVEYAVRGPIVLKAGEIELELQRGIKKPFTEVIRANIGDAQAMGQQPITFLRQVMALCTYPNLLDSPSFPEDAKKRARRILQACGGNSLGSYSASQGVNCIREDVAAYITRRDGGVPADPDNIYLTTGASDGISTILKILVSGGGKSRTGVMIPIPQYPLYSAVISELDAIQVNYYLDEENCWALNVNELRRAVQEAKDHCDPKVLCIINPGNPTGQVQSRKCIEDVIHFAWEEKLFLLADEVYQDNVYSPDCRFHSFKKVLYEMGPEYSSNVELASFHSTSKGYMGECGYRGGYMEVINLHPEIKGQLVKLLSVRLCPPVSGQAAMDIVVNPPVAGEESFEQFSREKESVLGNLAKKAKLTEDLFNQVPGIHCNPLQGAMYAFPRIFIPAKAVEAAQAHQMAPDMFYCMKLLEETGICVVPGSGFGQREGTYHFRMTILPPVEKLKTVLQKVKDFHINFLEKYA
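GPT2 10ng/uL, a-KG 250uM, L-Ala 2mM, HEPES pH7.5 + 0.0001% Tween; 30 min RT. Then Amplex mix (PO/HRP/ThPP), 30 min RT dark, fluorescence. AOA 50uM used as positive control.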
HEK cytotox – cytotoxic compounds in HEK 293 cells. HEK 293 viability, ATP luminescence (CellTiter-Glo), 48-72 h. Potency, µM (top dose mostly 115 µM), usual class: inhibitors. actives 6.6% (n = 94,000); note: nearly all actives have a fitted effect of over 60% in size
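Read-out: CellTiter-Glo ATP luminescence. Cells: HEK 293, 250 cells/well. Exposure: 48 or 72 hr, 37 degree Celsius.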
FLuc SDR -ATP – firefly luciferase binding stabilization, ATP absent | Purified FLuc-C-HiBiT, Nano-Glo HiBiT luminescence, no ATP | shares compounds with FLuc inh-1 | actives 7.8% (n = 1,300) | AID 1963318 | Potency, µM (series often up to 32.7 µM), usual class: activators; note: nearly all actives have a fitted effect of over 55% in size
FLuc SDR ATP – stabilizes firefly luciferase with ATP present; shares compounds with FLuc inh-1; purified FLuc-C-HiBiT + ATP, HiBiT complementation luminescence; actives 8.7% (n = 1,300); AID 1963319; Potency, µM (series often up to 32.7 µM), hits mostly activators;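 note: signal reports ligand binding via conformational change of the enzyme rather than luciferase catalysis; nearly all actives have a fitted effect of over 55% in size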
FLuc inh-2 – blocks firefly luciferase enzymatic activity; shares compounds with FLuc inh-1; purified FLuc-C-HiBiT enzyme, luciferin luminescence; Potency, µM (highest dose often 32.7 µM), actives largely listed as inhibitors; actives 42% (n = 1,300); AID 1963320; note: nearly all actives have a fitted effect of over 70% in size
Of the large screens only hits and unclear results are named; the others gave an inactive call (follow-up assays come after a bar, where shown). Compounds with a hit are over-represented: about 10% of the library has one in this group of screens. Unless noted, calls come from the whole dose curve; as a rule, active = well fitted curve in the direction sought with a large enough effect; inconclusive = small, poorly fitted or top-dose-only effect, or another doubt; inactive = no such curve, though single readings can be large; an effect the other way counts as inactive or inconclusive.

COc1cc(-c2ccc(-c3nc(CC(C)C)no3)cn2)cc(OC)c1OC	3T3 cytotox inconclusive, HEK cytotox inconclusive
COc1ccc(Cl)cc1S(=O)(=O)N1CCC(n2cnnc2-c2ccccc2)CC1	3T3 cytotox inconclusive
NC(=O)C1(C(=O)N2CCc3cc(S(=O)(=O)Nc4cccnc4)ccc3C2)CC1	GPT2 inh inconclusive
CCOC(=O)C1=C(C)N=C2SC=C(CC(=O)Nc3ccc(C)c(C)c3)N2C1c1cccc(OC)c1 (stereo not given)	3T3 cytotox 39.8µM, HEK cytotox 44.7µM
O=C(c1nc2sccn2c1Br)N1CCOCC1	none
O=C(NCc1ccccc1)c1cnc2n1CCN(CCCc1ccccc1)CC2	3T3 cytotox 25µM, HEK cytotox inconclusive
CN1CCCN(C(=O)Nc2ccc3c(c2)OCCO3)c2ccccc21	FLuc inh-1 11µM, 3T3 cytotox inconclusive | FLuc SDR -ATP inactive | FLuc SDR ATP inconclusive | FLuc inh-2 inconclusive
Cn1ccc2c(C(=O)NCc3cccnc3)nc(-c3cccc(O)c3)cc21	3T3 cytotox inconclusive, HEK cytotox inconclusive
CCC(=O)Nc1ccc2nnc(-c3ccc(C(=O)Nc4ccc5c(c4)OCCO5)cc3)n2c1	FLuc inh-1 14µM, HEK cytotox inconclusive | FLuc SDR -ATP inactive | FLuc SDR ATP inconclusive | FLuc inh-2 inconclusive
COc1ccc(CNC(=O)Cn2cccc2C(=O)c2ccccc2C)cc1	none (no result: FLuc inh-1, 3T3 cytotox, hNpr1 antagonist, GPT2 inh, HEK cytotox) | FLuc SDR -ATP inactive | FLuc SDR ATP inactive | FLuc inh-2 inactive
Cc1cccc(OCCc2noc(C3CN(C(=O)Nc4ccc5c(c4)OCCO5)C3)n2)c1	FLuc inh-1 3.5µM, 3T3 cytotox inconclusive, hNpr1 antagonist inconclusive, HEK cytotox inconclusive | FLuc SDR -ATP inconclusive | FLuc SDR ATP inactive | FLuc inh-2 7µM
Cc1noc(C)c1Cc1c(C(=O)N2C[C@@H](Oc3cccnc3)C[C@H]2C(N)=O)noc1C	none
CCc1nc2cc(N3CCCC(C(=O)NC4CC4)C3)cnc2nc1CC (stereo not given)	none
COc1ccc(Nc2ccnc(N3CCCC(C(=O)NCC4CC4)C3)n2)cc1 (stereo not given)	3T3 cytotox inconclusive, HEK cytotox inconclusive (no result: FLuc inh-1, hNpr1 antagonist)
COc1cccc(CCC(=O)NCCn2ccn3nc(-c4cccc(OC)c4)cc3c2=O)c1	FLuc inh-1 8.9µM, 3T3 cytotox inconclusive, HEK cytotox inconclusive
COc1ccc(-c2cccc(C(=O)N3CCN(C(=O)Nc4ccccc4)CC3)c2)nn1	none (no result: FLuc inh-1, hNpr1 antagonist, GPT2 inh)
Cc1nn(C)c(C)c1C(=O)N1CC(n2cc(COc3ccc(F)cc3)nn2)C1	GPT2 inh inconclusive (no result: FLuc inh-1, hNpr1 antagonist)
O=C(Nc1ccccc1)O[C@@H]1CO[C@H]2[C@@H]1OC[C@@H]2NC(=S)Nc1ccccc1	none
CCOc1cccc(CN2CCCC(COc3ccccc3C(=O)NC(C)C)C2)c1 (stereo not given)	3T3 cytotox inconclusive, HEK cytotox 44.7µM
Cc1c(-c2ccc(F)cc2)[nH]c2ccc(CNC(=O)[C@@H]3CCCO3)cc12	FLuc inh-1 35µM, 3T3 cytotox inconclusive, HEK cytotox 50µM
CCCCNC(=O)CC(c1cccc(OC)c1OC)c1c[nH]c2ccccc12 (stereo not given)	3T3 cytotox inconclusive, HEK cytotox inconclusive
Cc1ncsc1CN1CCC(N2C(=O)C(OCC3CC3)C23CCCCC3)CC1 (stereo not given)	HEK cytotox inconclusive
O=C(NCCc1ccc(F)cc1)c1cc(-c2ccccc2)c2nncn2n1	3T3 cytotox inconclusive, HEK cytotox inconclusive (no result: FLuc inh-1, hNpr1 antagonist)
CN(C)c1cccc(C(=O)Nc2ccc3ncnc(N4CCCCC4)c3c2)c1	3T3 cytotox inconclusive, HEK cytotox inconclusive
COc1ncccc1-c1cnc2n[nH]c(-c3ccccc3)c2n1	3T3 cytotox 50.1µM, HEK cytotox 70.8µM
C#CCn1c(/C=C/c2ccc(Cl)cc2)nc2ccccc21	none (no result: FLuc inh-1, 3T3 cytotox, hNpr1 antagonist, GPT2 inh, HEK cytotox) | FLuc SDR -ATP 3.9µM | FLuc SDR ATP inconclusive | FLuc inh-2 0.62µM
Cc1noc(-c2cn(C3CCN(C(=O)Cc4ccc(OC(F)(F)F)cc4)CC3)nn2)n1	3T3 cytotox inconclusive, HEK cytotox inconclusive
O=C(Nc1ccc2c(c1)OCCO2)N1CCCC(c2nc(C3CCOCC3)no2)C1 (stereo not given)	FLuc inh-1 13µM | FLuc SDR -ATP inactive | FLuc SDR ATP inactive | FLuc inh-2 inconclusive
Cn1cc(-c2cnc(NC(=O)c3c[nH]c4ccccc34)c3c2CCO3)cn1	3T3 cytotox inconclusive
COc1ccc(-c2cc(N3CCCC(NC(=O)c4cccc(Br)c4)C3)n[nH]2)cc1 (stereo not given)	FLuc inh-1 inconclusive, 3T3 cytotox inconclusive, HEK cytotox inconclusive
Cc1nc(N2CCN(C(=O)c3ccc(Cl)cc3)CC2)cc(C(F)(F)F)n1	3T3 cytotox inconclusive, HEK cytotox inconclusive
CN1c2cc(C(=O)Nc3cc(F)ccc3F)ccc2C(=O)N2CCCCCC21 (stereo not given)	FLuc inh-1 11µM, 3T3 cytotox inconclusive, HEK cytotox inconclusive | FLuc SDR -ATP inactive | FLuc SDR ATP inconclusive | FLuc inh-2 inconclusive
